PubChem BioAssay AID1030 (National Center for Advancing Translational Sciences (NCATS), 2008)
Screen size: about 220,000 compounds; about 16,000 (7.3%) were called active. Roughly 25% stayed inconclusive and do not appear here. The call rests on the fitted dose curve; in most records, active means well fitted inhibition curve with a large enough effect (not every such curve was filed as active); inconclusive means small, poorly fitted or top-dose-only effect, or another doubt; inactive means no such curve, though single readings can be large or run the other way. The full list was thinned out, with actives kept by preference.

biological target: Aldehyde dehydrogenase 1A1 (Homo sapiens) (UniProt P00352); experiment: qHTS Assay for Inhibitors of Aldehyde Dehydrogenase 1 (ALDH1A1); conditions: Purified ALDH1A1, NADH fluorescence, propionaldehyde substrate; series mostly up to 75.3 µM; activity, negative = inhibition: at the top concentration;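 on activity, negative = inhibition: plate controls were no enzyme wells and a reference inhibitor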
Sequence (P00352 whole entry, looked up): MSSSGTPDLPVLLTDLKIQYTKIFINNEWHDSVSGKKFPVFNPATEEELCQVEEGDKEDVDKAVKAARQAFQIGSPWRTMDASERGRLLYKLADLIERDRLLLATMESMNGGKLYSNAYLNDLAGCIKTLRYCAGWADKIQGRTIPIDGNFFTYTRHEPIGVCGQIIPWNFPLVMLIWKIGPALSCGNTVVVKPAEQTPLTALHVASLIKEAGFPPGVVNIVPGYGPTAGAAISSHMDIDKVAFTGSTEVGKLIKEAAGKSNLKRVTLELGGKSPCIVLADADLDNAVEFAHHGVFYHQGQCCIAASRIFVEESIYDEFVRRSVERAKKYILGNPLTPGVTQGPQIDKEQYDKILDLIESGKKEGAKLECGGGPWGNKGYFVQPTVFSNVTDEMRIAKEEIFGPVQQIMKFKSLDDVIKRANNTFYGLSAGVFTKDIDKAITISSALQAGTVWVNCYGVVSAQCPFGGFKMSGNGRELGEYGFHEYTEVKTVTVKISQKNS
Potency means the concentration at half of the fitted maximal effect.

SMILES | activity, negative = inhibition | Potency
COc1ccc(OC)c(S(=O)(=O)Nc2ccccc2F)c1 | 25.1% (inactive) | –
CC(C)(C)OC(=O)N1CCC(NC(=O)c2[nH]cnc2C(=O)N[C@@H](Cc2ccccc2)C(=O)OCc2ccccc2)CC1 | -3.65% (inactive) | –
CCCC(=O)OCC(=O)Nc1cc(Cl)ccc1[N+](=O)[O-] | -0.69% (inactive) | –
COc1ccc(C2/C(=C(/O)c3ccc(OC(C)C)cc3)C(=O)C(=O)N2CCCN2CCOCC2)cc1 (centres undefined) | – | 25.1 µM (active)
CC1Cc2ccccc2N1S(=O)(=O)c1c(N)n(C)c(=O)n(C)c1=O (centres undefined) | 6.39% (inactive) | –
Cc1ccn(CC(=O)N2N=C(C(F)F)CC2(O)C(F)F)n1 (centres undefined) | 8.82% (inactive) | –
C=CCNC(=O)CSc1nc2sc(C)c(C)c2c(=O)[nH]1 | -3.38% (inactive) | –
N#Cc1c(-c2ccc(F)cc2)nc(-c2ccccc2)[nH]c1=O | -6.35% (inactive) | –
COc1cc2nc(CN(C)Cc3ccc(F)cc3)[nH]c(=O)c2cc1OC | -9.98% (inactive) | –
COC(=O)c1cc(NC(=O)c2cccnc2)ccc1N1CCOCC1 | 12.4% (inactive) | –
CCN(CC)S(=O)(=O)c1ccc(N(C)CCc2ccc(OC)c(OC)c2)nc1 | 6.98% (inactive) | –
Cc1ccc(-c2cc(C(=O)N3CCc4ccccc4C3)no2)cc1 | -6.72% (inactive) | –
CCOc1ccc(NS(=O)(=O)c2ccc(OCC(=O)NCCCOC)cc2)cc1 | 0.65% (inactive) | –
COc1ccc(C2c3[nH]c4ccccc4c3CCN2CCCn2cccn2)cc1C (centres undefined) | -9.04% (inactive) | –
COc1ccc(CNC(=O)CN2CCC(n3nnc4cc(F)ccc43)CC2)cc1 | 2.04% (inactive) | –
Cc1ccc(N(CCC(=O)O)S(=O)(=O)c2cccc(C(F)(F)F)c2)cc1 | 4.5% (inactive) | –
Cc1c(Cl)cccc1NC(=O)Nc1ccc(C(=O)N2CCCC2)cc1 | – | 20 µM (active)
Cc1ccc(S(=O)(=O)N2CCC(C(=O)N[C@@H](C)C(=O)NCCc3ccccc3)CC2)cc1 | -10.6% (inactive) | –
CC(C)CCC(C)NC(=O)c1ccc2nccnc2c1 (centres undefined) | – | 20 µM (active)
O=C(O)c1ccc(NC(=O)c2cn(-c3ccccc3)nc2-c2ccc(Cl)cc2)cc1 | 1.24% (inactive) | –
COc1ccc(NC(=O)C(=O)NCC(=O)Nc2cccc(C(F)(F)F)c2)cc1 | 0.589% (inactive) | –
COC(=O)c1ccc(NC(=S)NN2CCOCC2)cc1 | -0.42% (inactive) | –
C#CCOCCOCCOCCNc1nc(N2CCN(C(=O)[C@H](Cc3ccc(O)cc3)n3cc(C(N)CC(C)C)nn3)CC2)nc(N2CCN(C(=O)[C@H](CCC(=O)O)n3cc(C(N)[C@H](C)CC)nn3)CC2)n1 (some centres undefined) | 6.03% (inactive) | –
CCC(C)(C)n1nnnc1C(c1cccs1)N1CCN(Cc2ccccc2)CC1 (centres undefined) | -3.94% (inactive) | –
O=C(Nc1ccc(Br)c2cccnc12)c1ccc(Cn2cc([N+](=O)[O-])cn2)o1 | -4.37% (inactive) | –
CCOc1cc(/C=C2/C(=N)N3OC(C)=CC3=NC2=O)ccc1OC | 16.1% (inactive) | –
CN(CCc1cnn(C)c1)Cc1cn(C)nc1-c1ccccc1F | 2.47% (inactive) | –

SMILES | activity, negative = inhibition | Potency
Cc1cc(C)n2nc(SCC(N)=O)nc2n1 | 10.8% (inactive) | –
CCCCN(CC)CCNC(=O)CCNC(=O)Cn1ccc2ccccc2c1=O | 1.61% (inactive) | –
Cn1nc(C(F)(F)F)cc1-c1ccc(/C=C(\C#N)C(=O)c2cccc(C(F)(F)F)c2)s1 | 0.518% (inactive) | –
COc1ccc(-c2nc3cc([N+](=O)[O-])ccc3o2)cc1OC | 7.32% (inactive) | –
COCCNS(=O)(=O)c1cc(Br)ccc1OC | 8.1% (inactive) | –
COc1cc(CNc2ncn[nH]2)ccc1OCc1ccccc1C | -2.52% (inactive) | –
Cc1ccc(C(NC(=O)N2CCCC2)C(Cl)(Cl)Cl)cc1F (centres undefined) | 8.02% (inactive) | –
O=[N+]([O-])c1ccc(N2CCSCC2)cc1O | -9.62% (inactive) | –
CC(C)NC(=S)N1CCN(S(C)(=O)=O)CC1 | -2.04% (inactive) | –
CC(C)(C)OC(=O)NCCCC1=CC2=CC(=O)C(C)(OC(=O)c3ccco3)C(=O)C2=CO1 (centres undefined) | -5.63% (inactive) | –
Cc1nnc(SCC(=O)N2CCc3ccccc3C2)s1 | -3.58% (inactive) | –
Cc1nnc(CN(C)Cc2cn[nH]c2-c2ccc(-c3ccccc3)cc2)o1 | – | 12.6 µM (active)
Cc1ccc2c(c1)C(O)(CC(=O)c1cccc(-n3cccc3)c1)C(=O)N2 (centres undefined) | 3.09% (inactive) | –
CCO[C@H]1OC(C(=O)N2CCN(Cc3ccccc3)CC2)=C[C@@H](c2cn(C(C)=O)c3ccccc23)[C@@H]1CCCO | -8.23% (inactive) | –
Cc1nnc(SC(C(=O)Nc2cc(Cl)cc(Cl)c2)c2ccccc2)[nH]c1=O (centres undefined) | 0.635% (inactive) | –
O=C1CCCCC(=O)c2ccccc2N1 | -2.2% (inactive) | –
CCC(C)NC(=O)CN(C1CCCCC1)S(C)(=O)=O (centres undefined) | 0.821% (inactive) | –
CC(=O)c1ccc(NC(=O)C(C)NCc2ccc(Cl)cc2)cc1 (centres undefined) | 1.47% (inactive) | –
S=c1[nH]nc(SCc2ccccc2Cl)c2[nH]cnc12 | – | 0.0316 µM (active)
COc1ccc(/C=C/C(=O)c2ccc(NS(=O)(=O)c3ccc(C)cc3)cc2)cc1O | -11% (inactive) | –
CN(C)c1ccc(C=C2C(=O)OC3(CCCC3)OC2=O)cc1 | – | 0.251 µM (active)
O=C(NC(=O)N1CCOCC1)c1ccccc1 | -6.7% (inactive) | –
Cc1ccccc1NC(=O)Nc1ccccc1N1CCCCC1 | 3.48% (inactive) | –
COc1cccc(CNC(=O)CCC2CCCN(C(=O)c3ccoc3C)C2)c1 (centres undefined) | – | 22.4 µM (active)
CCNC(=S)N1CCN(C(=O)c2ccco2)CC1 | 8.19% (inactive) | –
COc1cc(C(=O)NC(=S)NCc2ccco2)cc(OC)c1OC | – | 5.01 µM (active)
CC(=O)Nc1ccc(Nc2c([N+](=O)[O-])cc(S(C)(=O)=O)cc2[N+](=O)[O-])cc1 | 1.36% (inactive) | –
